An excerpt weighted towards active compounds, which were near 0.9% of everything screened.
A1 inhib: inhibitors of A1 | AID 2241 | MEF A1-2A-BIM cells, caspase-Glo luminescence, 3 h; percent of clofoctol signal, DMSO as zero | caspase activation, % (concentration not given with the values) | 21,000 compounds, 0.51% hits;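 active means most replicate scores above 10, or exactly half above 10 with mean activity above 10; inconclusive means mean activity below 10 while half the replicates exceed 10; inactive means most replicate scores below 10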;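 further: effector caspase 3 and 7 activity cleaving a DEVD luciferin substrate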
BJeLR viability: compounds reducing viability of BJeLR cells; AID 2275; 30,000 compounds, 0.64% hits; BJeLR fibroblasts viability, CellTiterGlo ATP luminescence, 48 h; HRASV12, hTERT and SV40 LT/ST transformed; viability loss activity score, % (concentration not given with the values); in the data active means viability loss activity score above about 50%; inconclusive means no clear call, values can overlap the other calls; inactive means below about 35%;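 further: higher score means fewer live cells and less ATP luminescence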
Of the large screens only hits and unclear results are named; the others gave an inactive call; ! = repeats disagree.

CCOc1ccc(-c2c(C#N)c(N)nc(SCC(=O)c3ccc(Cl)cc3)c2C#N)cc1	A1 inhib 16
Cc1cc(C)cc(NC(=O)CN2C(=O)CCc3ccccc32)c1	A1 inhib 11
Cc1onc(-c2ccccc2Cl)c1C1=NCCO1	none
COc1ccc2[nH]c3c(=O)n(CCc4ccc(Cl)cc4)cnc3c2c1	none
COC(=O)Cn1c(Cl)nc2c1c(=O)n(C)c(=O)n2C	none
Cc1cc(C)cc(NC(=O)CN2C=NS(=O)(=O)c3ccccc32)c1	none
CCCOc1ccc2nc(NC(=O)OC)[nH]c2c1	BJeLR viability 58
CN(Cc1ccccc1)S(=O)(=O)c1ccc(C(=O)Nc2ccc(-c3nc4ccccc4[nH]3)cc2)cc1	A1 inhib 22, BJeLR viability inconclusive
O=C1NCC(O)=C1C=Nc1ccc(C2CCCCC2)cc1	none (no result: A1 inhib)
CC1=NNC(=O)/C1=C\c1cn(-c2ccccc2)nc1-c1ccc(F)cc1	A1 inhib 96, BJeLR viability 88
O=C(O)CCCC(=O)Nc1ccccc1SCc1noc(-c2cccs2)n1	none
CC1(C)CC(=O)C=C(Sc2nc3ccccc3o2)C1	BJeLR viability 76
CC(=O)OC[C@]12[C@H](OC(C)=O)[C@H](OC(C)=O)[C@@H]3[C@@H](OC(C)=O)[C@@]14O[C@@]3(C)COC(=O)c1ncccc1CC[C@H](C)C(=O)O[C@@H]([C@H](O)[C@@H]2OC(=O)c1ccccc1)[C@]4(C)O	BJeLR viability 51
C=CCOC(=O)c1sc(N2C(=O)c3oc4ccc(F)cc4c(=O)c3C2c2ccc(O)cc2)nc1C (configuration not stated)	none (no result: A1 inhib)
CCc1nnc(SC(CC)C(=O)N2CCCCCC2)c2cc3sccc3n12 (configuration not stated)	none
CCc1ccc2nc(Nc3nc4ccccc4c(=O)[nH]3)nc(C)c2c1	BJeLR viability 87
OC[C@H]1O[C@@H](n2cnc3c(NCc4ccco4)ncnc32)[C@H](O)[C@@H]1O	none
CCC1(C)CC(CCN2C(=O)c3ccccc3C2=O)(c2ccc(C)cc2)CCO1 (configuration not stated)	none
Nc1nc(Cl)nc2c1ncn2C1C[C@@H](O)C(CO)O1 (some centres not stated)	none
Nc1c2c(nc3ccccc13)N(Cc1ccccc1)CC2	none (no result: A1 inhib)
CC(=O)N(Cc1ccccc1)C1CCCc2c1[nH]c1ccc(C)cc21 (configuration not stated)	none
C=CCc1ccc(O[C@@H]2O[C@H](CO)[C@@H](O)[C@H](O)[C@H]2O)c(O[C@@H]2O[C@H](CO)[C@@H](O)[C@H](O)[C@H]2O)c1	BJeLR viability 70
Cc1ccc(-c2nsc(SCC(=O)c3ccc(Cl)cc3)n2)cc1	none
C=C1C(=O)O[C@@H]2C3C(=C(C)[C@@H](O)[C@@H](OC(=O)/C(=C/C)COC(C)=O)[C@@H]12)C(=O)[C@H]1O[C@@]31C (some centres not stated)	BJeLR viability 90
O=C1CCS(=O)(=O)c2ccccc2N1Cc1ccccc1	none
COc1ccccc1CC(=O)Nc1ccc(-c2nc3ccccc3[nH]2)cc1	A1 inhib 29
COC(=O)c1sc(C(C)(C)C)cc1CS(=O)(=O)c1cc(C)c(Cl)cc1C	none
C=CCOc1ccccc1OCC(O)CNC(C)C (configuration not stated)	BJeLR viability 56
COc1ccc(CCNc2nc(SCC(=O)c3ccc(F)cc3)nc3ccccc23)cc1OC	A1 inhib 16
O=C(Sc1ccccn1)N1c2ccccc2Sc2ccccc21	none
CCOc1ccccc1C(=O)N1CC(C)N(C(=O)c2ccccc2OCC)CC1C (configuration not stated)	none (no result: A1 inhib)
CCOC(=O)C1=C(SCc2ccccc2)NC(=O)C(C#N)C12CCCCC2 (configuration not stated)	none
OC(CN1CCN(c2cccc(Cl)c2)CC1)Cn1c2ccccc2c2ccccc21 (configuration not stated)	none
O=C(c1ccccc1)c1nc2ccccc2[nH]1	none (no result: A1 inhib)
CCn1c(C)c(CCC(=O)N2CCCC2)c(=O)n2nc(-c3ccccc3OC)cc12	none
CCN(CC)C(=O)Cn1cc(S(=O)(=O)CC(=O)N2CCCCC2)c2ccccc21	none
CCC(=O)N1CCc2cc(S(=O)(=O)NCCC(=O)Nc3ccc(Br)cc3C)ccc21	none (no result: A1 inhib)
CCc1ccc(N=c2oc3c(C)ncc(CO)c3cc2C(N)=O)cc1	none
OC(CN1CCNCC1)Cn1c2ccc(Br)cc2c2cc(Br)ccc21 (configuration not stated)	A1 inhib 16!
C=C(C(=O)O[C@H]1C[C@]2(C)C(C(C=O)CC[C@H]2O)[C@H]2OC(=O)C(=C)[C@H]12)C(O)CO (some centres not stated)	none
CCCCN(CC)S(=O)(=O)c1ccc(C(=O)Nc2ccccc2-c2nc3ccccc3[nH]2)cc1	none (no result: A1 inhib)
CN1CCN(S(=O)(=O)c2ccc(Br)cc2)CC1	none
COc1ccc(C2(CNC(=S)Nc3ccccc3)CCOCC2)cc1	none
CCOC(=O)c1ccc2[nH]c(C(=O)OCC)c(CCC(=O)O)c2c1	none
CC(C)COc1ccc(OCC(C)C)c(N)c1	none
Nc1nc(Cl)nc2c1ncn2C1OC(CO)[C@H](O)[C@H]1F (some centres not stated)	BJeLR viability 54
CC(C)=CCc1c(O)cc(O)c2c1O[C@H](c1ccccc1)CC2=O	A1 inhib 23
O=S(=O)(c1ccc(-c2csc(Nc3ccc(Br)cc3)n2)cc1)N1CCCCC1	A1 inhib 15
O=C(CSc1nc2ccccc2o1)OCc1ccccc1	none
COC(=O)Cn1c(=O)c2c(nc3n2CCN3c2ccccc2)n(C)c1=O	A1 inhib 37
COc1cc(Nc2nc(SCC(=O)c3ccc(O)c(O)c3)nc3ccccc23)cc(OC)c1	none
Oc1cc(C2CCCCC2)cc(C2CCCCC2)c1	A1 inhib 46
O=C(CSCC(=O)Nc1ccccc1Oc1ccccc1)Nc1ccc2ccccc2c1	none
CCC(C)C(=O)NCCc1ccccc1 (configuration not stated)	none
CC(=O)OC[C@]12[C@@H](OC(C)=O)C[C@@H]3[C@@H](OC(=O)c4ccccc4)[C@]1(OC3(C)C)[C@H](C)C[C@H](OC(=O)c1ccccc1)[C@@H]2OC(C)=O	none
Nc1ncnc2c1c(I)cn2C1OC(CO)C(O)C1O (configuration not stated)	A1 inhib 26, BJeLR viability 63
Cc1ccc(-c2nn(-c3ccccc3)cc2/C=N/O)cc1	none
C=CCc1ccc(O[C@@H]2O[C@H](CO[C@@H]3O[C@@H](C)[C@H](O)[C@@H](O)[C@H]3O)[C@@H](O)[C@H](O)[C@H]2O)c(O)c1	none
C=CCNc1nc(Nc2ccc(-c3nc4ccccc4o3)cc2)nc(OCC)n1	none
CCCOc1cccc(C(=O)Nc2ccc(C(=O)OC)cc2)c1	none
CC(=O)Nc1ccc(OCC(O)CNC(C)C)cc1 (configuration not stated)	none
O=C(/C=C/Sc1ccccn1)c1ccccc1	BJeLR viability 76
CCOc1ccc(NC(=O)Cc2ccccc2OC)cc1	none
O=C1C[C@H](c2ccccc2)Oc2c(Cc3ccccc3O)c(O)cc(O)c21	none
Cc1[nH]c2ccc(OC(F)(F)F)cc2c1CCNC(=O)c1c(Cl)cnn1C	none
Cc1ccc(SCc2cc(=O)[nH]c(Nc3nc(C)c4ccccc4n3)n2)cc1	none
COC(=O)c1ccccc1NC(=O)c1c(C)nn(-c2ccccc2)c1-n1cccc1	none
S=C(Nc1ccc(CN2CCOCC2)cc1)Nc1ccccc1Cl	none (no result: A1 inhib)
Nc1c(C(=O)c2ccccc2)sc2nc3c(cc12)CCCC3	none
